Measured values taken from PubChem BioAssay AID1159580 (chemical genetic matrix, 2015).
Values joined by “and” are separate entries in the source; they are usually repeats but may differ in a detail not shown here. Identical values can stand only once. The campaign covered roughly 5,500 compounds. About 2,000 (36%) were called active. Inconclusive results (about 18%) are left out. No stated cut-off is given here; in the data, active means normalized growth mostly below about 0.91 (no sharp cut-off); inconclusive means no clear call, values can overlap the other calls; inactive means mostly above about 0.92. This is one part of the list.

Experiment: chemical genetic growth profiling, strain panel (AID 1159580);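 further: tested at 20 µM; growth read once vehicle control cultures reached saturation at 30 °C; 1 = growth at the plate median or of vehicle wells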
Conditions: S. cerevisiae deletion strains, growth OD

Measured: normalized growth

CN(C)c1nc(N(C)C)nc(N(C)C)n1
inactive: locus YAL021C, strain ccr4, stronger effect = lower value 0.992 | locus YAL026C, strain drs2, stronger effect = lower value 0.979 | locus YAL030W, strain snc1, stronger effect = lower value 1 | locus YAL040C, strain CLN3, stronger effect = lower value 0.972 | locus YBL061C, strain skt5, stronger effect = lower value 0.959 | locus YBR009C, strain hhf1, stronger effect = lower value 0.97 | locus YBR021W, strain FUR4, stronger effect = lower value 1 | locus YBR023C, strain chs3, stronger effect = lower value 0.969 | locus YBR171W, strain sec66, stronger effect = lower value 0.976 | locus YBR229C, strain ROT2, stronger effect = lower value 1.01 | locus YBR231C, strain swc5, stronger effect = lower value 0.971 | locus YBR279W, strain paf1, stronger effect = lower value 1.01 | locus YCL011C, strain gbp2, stronger effect = lower value 0.959 | locus YCL016C, strain dcc1, stronger effect = lower value 0.966 | locus YCL029C, strain bik1, stronger effect = lower value 1.03 | locus YCL061C, strain MRC1, stronger effect = lower value 0.979 | locus YCL069W, strain vba3, stronger effect = lower value 0.986 | locus YCR088W, strain abp1, stronger effect = lower value 0.989 | locus YDL005C, strain med2, stronger effect = lower value 0.984 | locus YDL035C, strain GPR1, stronger effect = lower value 1.02 | locus YDL040C, strain nat1, stronger effect = lower value 0.991 | locus YDL074C, strain BRE1, stronger effect = lower value 0.991 | locus YDL101C, strain DUN1, stronger effect = lower value 1.01 | locus YDL134C, strain PPH21, stronger effect = lower value 1.01 | locus YDL185W, strain tfp1, stronger effect = lower value 1.02 | locus YDL192W, strain arf1, stronger effect = lower value 1.02 | locus YDR001C, strain nth1, stronger effect = lower value 0.977 | locus YDR069C, strain doa4, stronger effect = lower value 0.979 | locus YDR101C, strain arx1, stronger effect = lower value 1.01 | locus YDR137W, strain rgp1, stronger effect = lower value 0.924 | locus YDR150W, strain NUM1, stronger effect = lower value 1 | locus YDR159W, strain sac3, stronger effect = lower value 0.963 | locus YDR162C, strain NBP2, stronger effect = lower value 1.02 | locus YDR195W, strain ref2 0.998 | locus YDR297W, strain sur2, stronger effect = lower value 0.981 | locus YDR318W, strain mcm21, stronger effect = lower value 1.02 | locus YDR334W, strain swr1, stronger effect = lower value 0.942 | locus YDR335W, strain msn5, stronger effect = lower value 0.97 | locus YDR363W, strain ESC2, stronger effect = lower value 1.03 | locus YDR388W, stronger effect = lower value 1.02 | locus YDR392W, strain spt3, stronger effect = lower value 0.899 | locus YDR502C, strain sam2, stronger effect = lower value 1.01 | locus YEL003W, strain gim4, stronger effect = lower value 0.987 | locus YEL037C, strain rad23, stronger effect = lower value 0.988 | locus YEL061C, strain CIN8 (second series), stronger effect = lower value 0.976 | locus YEL061C, strain CIN8, stronger effect = lower value 1 | locus YER002W, strain NOP16, stronger effect = lower value 0.995 | locus YER015W, strain faa2, stronger effect = lower value 0.969 | locus YER016W, strain bim1, stronger effect = lower value 0.987 | locus YER110C, stronger effect = lower value 1.02 | locus YER111C, strain swi4, stronger effect = lower value 0.981 | locus YER155C, strain BEM2 (second series), stronger effect = lower value 0.975 | locus YER155C, strain BEM2, stronger effect = lower value 1 | locus YER167W, strain BCK2, stronger effect = lower value 1.01 | locus YFR010W, strain ubp6, stronger effect = lower value 0.956 | locus YGL078C, strain dbp3, stronger effect = lower value 1.01 | locus YGL086W, strain mad1, stronger effect = lower value 1 | locus YGL167C, strain pmr1, stronger effect = lower value 0.975 | locus YGL173C, strain kem1, stronger effect = lower value 0.959 | locus YGL227W, strain vid30, stronger effect = lower value 0.989 | locus YGL240W, strain doc1, stronger effect = lower value 0.966 | locus YGL248W, strain PDE1, stronger effect = lower value 1.01 | locus YGL253W, strain hxk2, stronger effect = lower value 0.987 | locus YGR078C, strain PAC10, stronger effect = lower value 1 and 0.999 | locus YGR135W, strain pre9, stronger effect = lower value 1.03 | locus YGR252W, strain gcn5, stronger effect = lower value 1.05 | locus YHR013C, strain ard1, stronger effect = lower value 0.964 | locus YHR027C, strain rpn1, stronger effect = lower value 0.959 | locus YHR030C, strain SLT2, stronger effect = lower value 1.01 and 0.974 | locus YHR079C, strain IRE1 (second series), stronger effect = lower value 1.02 | locus YHR079C, strain IRE1, stronger effect = lower value 0.981 | locus YHR094C, strain hxt1, stronger effect = lower value 1.02 | locus YHR129C, strain ARP1, stronger effect = lower value 1.01 | locus YHR142W, strain chs7, stronger effect = lower value 0.929 | locus YHR200W, strain rpn10, stronger effect = lower value 1.02 | locus YIL066C, strain RNR3, stronger effect = lower value 1.01 | locus YIL073C, strain SPO22, stronger effect = lower value 1.09 | locus YIL125W, strain kgd1, stronger effect = lower value 1.02 | locus YIR030C, strain dcg1, stronger effect = lower value 1.03 | locus YJL092W, strain hpr5, stronger effect = lower value 0.988 | locus YJL095W, strain BCK1 (second series), stronger effect = lower value 0.975 | locus YJL095W, strain BCK1, stronger effect = lower value 1 and 0.97 | locus YJL115W, strain asf1, stronger effect = lower value 0.959 | locus YJL129C, strain trk1, stronger effect = lower value 0.999 | locus YJL134W, strain LCB3, stronger effect = lower value 1.01 | locus YJL154C, strain vps35, stronger effect = lower value 0.986 | locus YJL164C, strain tpk1, stronger effect = lower value 0.989 | locus YJL166W, strain qcr8, stronger effect = lower value 0.958 | locus YJL168C, strain set2, stronger effect = lower value 1.01 | locus YJL187C, strain SWE1 (second series), stronger effect = lower value 1 | locus YJL187C, strain SWE1, stronger effect = lower value 0.978 | locus YJR043C, strain POL32, stronger effect = lower value 1.01 | locus YJR066W, strain TOR1, stronger effect = lower value 0.947
